Rab9 promoter act = qHTS Assay for Rab9 Promoter Activators; Potency, µM (highest dose often 9.22 µM), usual class: activators; Huh7 Rab9 promoter-luciferase reporter, luminescence, 24 h; 320,000 tested, 2.8% active; also: nearly all actives have a fitted effect of over 60% in size
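Cells were plated at 1500 per well in reduced-serum medium with 10% FBS and left 2 h. Compound in DMSO was then added for 24 h at 37 °C. Reporter signal was read by luminescence after 10 min with luciferase detection reagent.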
NPC1 prom act = qHTS Assay for NPC1 Promoter Activators | Potency, µM (series often up to 9.22 µM), hits mostly activators | Huh7 NPC1 promoter luciferase reporter, 24 h | 320,000 tested, 2.4% active | AID 485313, 2010; also: nearly all actives have a fitted effect of over 60% in size
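Cells: Huh7 expressing luciferase under the NPC1 promoter, 1500/well. Seeded 2 h, compound added, incubated 24 h at 37 °C. Luciferase reagent, 10 min ambient, then luminescence.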
FLuc modulator = qHTS profiling assay for firefly luciferase inhibitor/activator using purifed enzyme and Km concentrations of substrates (counterscreen for miR-21 project). Luciferin 4-monooxygenase (Photinus pyralis), P08659. purified FLuc, Km substrates, luminescence inhibition. Potency, µM (doses to about 57.5 µM), usual class: inhibitors. 360,000 tested, 6.9% active; also: nearly all actives have a fitted effect of over 55% in size
Target sequence (P08659 whole entry, looked up): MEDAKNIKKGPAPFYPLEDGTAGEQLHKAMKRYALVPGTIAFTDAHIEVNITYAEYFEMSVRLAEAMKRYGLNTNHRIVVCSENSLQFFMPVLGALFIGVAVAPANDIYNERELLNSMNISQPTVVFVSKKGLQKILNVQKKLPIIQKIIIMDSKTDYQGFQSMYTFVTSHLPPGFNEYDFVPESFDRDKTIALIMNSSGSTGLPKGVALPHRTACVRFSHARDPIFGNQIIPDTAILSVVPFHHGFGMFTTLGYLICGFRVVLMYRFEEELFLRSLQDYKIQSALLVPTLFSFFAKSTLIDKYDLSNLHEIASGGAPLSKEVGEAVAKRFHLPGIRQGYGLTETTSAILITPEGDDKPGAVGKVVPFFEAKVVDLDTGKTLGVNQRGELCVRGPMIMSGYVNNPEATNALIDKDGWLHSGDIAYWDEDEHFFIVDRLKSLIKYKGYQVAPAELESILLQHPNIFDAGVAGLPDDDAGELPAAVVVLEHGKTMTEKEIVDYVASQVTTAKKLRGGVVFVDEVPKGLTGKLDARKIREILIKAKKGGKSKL
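Purified P. pyralis luciferase (10nM final) with 10uM D-luciferin and 10uM ATP (Km levels) in 50mM Tris acetate pH 7.5, 10mM Mg acetate, 0.01% Tween-20, 0.05% BSA; qHTS 6-point titration, ~60 µM downward; luminescence read.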
SMN2 splice enh = qHTS Assay for Enhancers of SMN2 Splice Variant Expression | HEK293 SMN2-luciferase splicing reporter, luminescence, 30-36 h | Potency, µM (top dose mostly 46.1 µM), actives largely listed as activators | 210,000 tested, 2.8% active; also: nearly all actives have a fitted effect of over 55% in size
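HEK293 cells carry an SMN2 […]–luciferase reporter in which exon 7 inclusion puts luciferase in frame. Cells were plated 10-12 h before compound addition, then incubated 30-36 h at 37C. ONE-Glo luminescence was read; sodium butyrate at 4.5 mM final served as control.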
ELG1 genotoxic = qHTS screen for small molecules that induce genotoxicity in human embryonic kidney (HEK293T) cells expressing luciferase-tagged ELG1; HEK293T ELG1-luciferase reporter, luminescence, 16 h; Potency, µM (top dose mostly 46 µM), most hits filed as activators; 330,000 tested, 1.3% active; AID 504466, 2011; also: nearly all actives have a fitted effect of over 60% in size
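Genotoxicity was scored as increased ELG1-luciferase reporter signal, measured by ONE-Glo luminescence (30 min, room temperature). Compound or vehicle exposure of the HEK293T reporter cells lasted 16 hr at 37°C.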
ELG1 repair inh = qHTS screen for small molecules that inhibit ELG1-dependent DNA repair in human embryonic kidney (HEK293T) cells expressing luciferase-tagged ELG1; HEK293T ELG1-luciferase reporter, luminescence, 16 h; DNA damage induced by 5-fluorouridine; AID 504467, 2011; 330,000 tested, 2.3% active; Potency, µM (top dose mostly 46.1 µM), actives largely listed as inhibitors; also: nearly all actives have a fitted effect of over 55% in size
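In this reporter screen, reduction of luminescence relative to DMSO vehicle indicated activity. Compounds and 5-fluorouridine were added together to 2,000 cells per well, incubated for 16 hr at 37 °C, then developed with ONE-Glo.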
Hits are given with their value; . = inactive; ? = inconclusive; / = no result shown; [ ] = another dose, or the depositor's remark. A selection: hits, their analogues and other compounds. The true share with any hit is near 9.2%. Calls follow the shape of the dose curve; as a rule, active = well fitted curve in the direction sought with a large enough effect; inconclusive = small, poorly fitted or top-dose-only effect, or another doubt; inactive = no such curve, though single readings can be large; an effect the other way counts as inactive or inconclusive.

SMILES | Rab9 promoter act | NPC1 prom act | FLuc modulator | SMN2 splice enh | ELG1 genotoxic | ELG1 repair inh
O=C(OC1CCOC1=O)c1cc(-c2cccs2)nc2ccccc12 (stereo unspecified) | . | . | . | . | . | .
c1ccc2c(c1)nnn1c3ccccc3nc21 | . | 1.1µM | 4.8µM | . | 1.6µM | ?
COc1ccc(S(=O)(=O)Nc2cc(-c3cn4ccccc4n3)ccc2C)cc1 | / | / | ? | . | / | /
C/C(=N\NC(=O)c1ccccc1)c1c(C)[nH]n(-c2ccccc2)c1=O | . | . | . | / | . | ?
CCCC(=O)Nc1nc(C(=O)OCC)cs1 | . | . | . | . | . | .
O=C(c1ccccc1)[C@H](Nc1ccc2ccccc2c1)c1ccccc1 | / | / | / | .[9.22 µM] | / | /
CCOC(=O)c1sc2nc(C)nc(Nc3ccc(OC)cc3)c2c1C | . | . | . | . | . | .
Cc1ccc(C(=O)Nc2ccc3c(c2)OCO3)cc1S(=O)(=O)N1CCCC1 | ? | ? | 12µM | . | . | .
CCOc1cc(NC(=S)NCC2CCCO2)c(OCC)cc1NC(=O)c1cccc(C)c1 (stereo unspecified) | . | . | . | . | . | ?
CC(C)C[C@@H]1NC(=O)[C@H](CO)NC(=O)c2cc([N+](=O)[O-])cc(I)c2OCC[C@@H](C(N)=O)NC1=O | . | . | . | . | . | .
O=C(COC(=O)c1ccccn1)c1ccc(Br)cc1 | . | . | 2.4µM | . | . | .
Cc1ccc(NC(=O)c2cc(-c3ccco3)on2)cc1 | . | . | 2.1µM | . | ? | ?
O=C(OC1CCCCC1)c1ccc(NC(=O)C2CCCCC2)cc1 | . | . | ? | . | . | ?
Cc1ccc(OCc2nc(-c3ccccn3)no2)cc1 | 1.41µM | 1.12µM | 4.78µM | 8.91µM | 3.66µM | ?
O=C(Nc1ccc2ccccc2c1)c1cc(F)c(F)cc1Cl | ? | 2µM | 3.4µM | / | ? | ?
Cc1cccc(/C=N/NC(=O)Cc2ccc(Cl)cc2)c1O | . | . | . | / | ? | ?
CCc1cc(C(=O)Nc2nc(-c3ccccn3)cs2)sc1C | . | . | 12µM | / | . | .
O=C(NCc1ccccc1)c1cccn1-c1nnc(N2CCCC2)s1 | / | / | . | / | / | /
CN(Cc1ccccc1)C(=O)c1ccco1 | . | . | . | / | . | .
COc1cc(C(=O)NC(=S)Nc2ccccc2[N+](=O)[O-])cc(OC)c1OC | . | . | . | . | . | 6.51µM
C1CCC[C@H]2CCCN3CC[C@H](CCCCCC[C@@H]4CCCN5CC[C@H](CC1)OC45)OC23 | / | / | / | . | / | /
Cc1cc(S(=O)(=O)N2CCCCC2)c(C)s1 | . | . | . | / | . | .
CCOc1ccc(NC(=O)/C(C#N)=C\c2ccc(-c3ccc(Cl)cc3)o2)cc1 | / | / | . | . | / | /
Nc1nc(-c2ccc3ccccc3c2)cc(-c2cc(-c3ccc4ccccc4c3)nc(N)n2)n1 | / | / | / | .[9.22 µM] | / | /
C(=Nc1cccc2c(N=Cc3ccco3)cccc12)c1ccco1 | . | . | . | . | . | .
SMILES | Rab9 promoter act | NPC1 prom act | FLuc modulator | SMN2 splice enh | ELG1 genotoxic | ELG1 repair inh
CC(C)c1ccc2c(c1)C1(NN=C(c3ccccc3)S1)C(=O)N2 (stereo unspecified) | . | . | 17µM | . | . | ?
O=C(NCC1CC1)c1ccccc1Cl | . | . | . | / | . | .
COCCCNc1ncnc2c1cnn2-c1ccc(F)cc1 | / | / | 11µM | / | / | /
Cc1cccc(OCCCn2c(CCNC(=O)C3CCCCC3)nc3ccccc32)c1 | / | / | ? | . | / | /
CCOc1ccccc1NC(=O)C(NCCc1ccc(OC)cc1)c1ccccc1 (stereo unspecified) | . | . | 27µM | / | . | ?
Cc1ccc(/C=C/c2onc(C)c2S(=O)(=O)N2CCC(C(=O)N3CC(C)Oc4ccccc43)CC2)cc1 (stereo unspecified) | / | / | . | / | / | /
COc1ccc(-c2nc(C)c(C(C)=O)n2O)cc1[N+](=O)[O-] | . | . | 16.9µM | . | . | ?
COc1ccc(/C=C/C(=O)Oc2cccc(/C=N/NC(=O)Cc3ccc(Br)cc3)c2)cc1 | 3.2µM | 3.5µM | ? | / | ? | ?
CN(C)c1ccc(CN(CC2CCCO2)C(=O)COc2ccccc2Cl)cc1 (stereo unspecified) | / | / | . | . | / | /
Cc1ccccc1CNC(=O)c1ccc(Cn2c(SCc3ccccc3)nc3cccnc32)cc1 | / | / | 2.69µM | / | / | /
CC(=O)c1sc(NC(=O)c2cc(-c3ccccc3)nn2-c2ccccc2)nc1C | . | . | . | . | . | 15µM
O=C(CN(C(=O)c1csnn1)c1ccc(F)c(Cl)c1)NCc1ccc2c(c1)OCO2 | . | . | . | / | . | .
COCCCNC(=O)c1c(N)n(-c2cccc(S(N)(=O)=O)c2)c2nc3ccccc3nc12 | . | . | . | . | . | 12µM
COc1ccc(-c2oc3cccnc3c2-c2ccc(OC)nc2)cc1 | . | . | ? | / | . | .
O=C(COc1ccc(Br)cc1Br)NC(=S)Nc1cccc(CO)c1 | 0.45µM | 0.35µM | 3.8µM | 18µM | 7.3µM | ?
Cc1cc(N)n(-c2ccc3ccccc3c2)n1 | ? | . | 16.9µM | ? | ? | ?
Cc1ccc(CNC(=O)c2ccc(NC(=O)c3nsc4ccccc34)cc2)cc1 | / | / | 6.7µM | / | / | /
O=C(CSc1ccccc1)Nc1ccc(N2CCOCC2)c(F)c1 | 3.2µM | 3.5µM | ? | / | ? | ?

Bioassay records (PubChem)
